Data published in PMC7862700, “An all-to-all approach to the identification of sequence-specific readers for epigenetic DNA modifications on cytosine”.

Tests used:
Test in all cases: DAPPL (digital affinity profiling via proximity ligation, sequencing); 10 mM Tris-HCl pH 7.5, 50 mM NaCl, 1 mM DTT, 4% glycerol, room temperature, 30 min; GST-TFs on glutathione beads, 16-mer random dsDNA library, 0.1% formaldehyde crosslink after washing; high values mean tight binding
Details in all cases: protein: recombinant; tags: N-terminal GST; dsDNA, one strand shown
[1] = target: T1, FLI1 (Homo sapiens, UniProt Q01543 1-452)
T1 sequence: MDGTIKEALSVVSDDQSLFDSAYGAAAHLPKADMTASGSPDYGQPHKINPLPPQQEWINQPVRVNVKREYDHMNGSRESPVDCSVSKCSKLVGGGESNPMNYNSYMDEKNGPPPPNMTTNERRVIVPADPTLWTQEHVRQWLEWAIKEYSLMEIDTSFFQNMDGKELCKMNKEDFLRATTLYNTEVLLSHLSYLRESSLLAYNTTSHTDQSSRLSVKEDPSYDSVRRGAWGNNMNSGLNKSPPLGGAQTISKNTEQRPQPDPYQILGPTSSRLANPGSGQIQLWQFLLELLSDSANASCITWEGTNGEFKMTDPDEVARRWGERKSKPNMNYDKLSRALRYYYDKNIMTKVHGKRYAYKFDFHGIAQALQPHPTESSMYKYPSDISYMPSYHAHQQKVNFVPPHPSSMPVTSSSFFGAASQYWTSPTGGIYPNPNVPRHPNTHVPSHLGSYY
In short: (§1)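 Pools were built from human transcription factors expressed in yeast as GST fusions, captured on glutathione beads and DNA-barcoded, along with a tag-only sample. Incubation with 200 nmole of a 16-mer random double-stranded DNA library lasted 30 min at room temperature in Tris/NaCl/DTT/glycerol buffer, and was followed by washing, 0.1% formaldehyde crosslinking, proximity ligation, PCR amplification and Illumina NextSeq500 sequencing. Binding signal is the quotient of each hexamer's read frequency for a factor and its frequency for the tag-only sample.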

[2] = target: T2, ELK1 (Homo sapiens, UniProt P19419 1-428)
T2 sequence: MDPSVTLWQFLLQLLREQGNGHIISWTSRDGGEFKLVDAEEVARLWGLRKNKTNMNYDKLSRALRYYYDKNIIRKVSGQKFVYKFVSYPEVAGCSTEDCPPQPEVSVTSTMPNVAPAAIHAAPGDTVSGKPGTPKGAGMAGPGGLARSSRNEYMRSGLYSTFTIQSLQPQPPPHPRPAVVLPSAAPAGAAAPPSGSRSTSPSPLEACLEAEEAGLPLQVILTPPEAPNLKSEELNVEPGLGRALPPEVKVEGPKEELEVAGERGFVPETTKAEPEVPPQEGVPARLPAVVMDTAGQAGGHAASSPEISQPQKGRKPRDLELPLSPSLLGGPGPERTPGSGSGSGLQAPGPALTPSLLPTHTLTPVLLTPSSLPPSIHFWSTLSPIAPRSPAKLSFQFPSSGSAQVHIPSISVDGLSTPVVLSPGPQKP
In short: as §1

[3] = target: T3, GABPA (Homo sapiens, UniProt Q06546 1-454)
T3 sequence: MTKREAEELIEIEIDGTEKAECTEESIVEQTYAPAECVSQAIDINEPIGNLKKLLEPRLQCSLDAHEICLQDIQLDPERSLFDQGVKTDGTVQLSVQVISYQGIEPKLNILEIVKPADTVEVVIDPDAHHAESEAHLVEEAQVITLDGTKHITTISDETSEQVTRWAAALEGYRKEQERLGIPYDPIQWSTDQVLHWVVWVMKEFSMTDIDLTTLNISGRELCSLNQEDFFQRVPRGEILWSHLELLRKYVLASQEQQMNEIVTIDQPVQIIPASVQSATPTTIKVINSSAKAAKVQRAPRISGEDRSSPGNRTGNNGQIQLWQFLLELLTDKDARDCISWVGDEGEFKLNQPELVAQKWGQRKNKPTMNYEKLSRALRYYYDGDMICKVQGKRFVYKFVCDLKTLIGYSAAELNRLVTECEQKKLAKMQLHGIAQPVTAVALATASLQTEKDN
In short: as §1

[4] = target: T4, ERG (Homo sapiens, UniProt P11308 1-479)
T4 sequence: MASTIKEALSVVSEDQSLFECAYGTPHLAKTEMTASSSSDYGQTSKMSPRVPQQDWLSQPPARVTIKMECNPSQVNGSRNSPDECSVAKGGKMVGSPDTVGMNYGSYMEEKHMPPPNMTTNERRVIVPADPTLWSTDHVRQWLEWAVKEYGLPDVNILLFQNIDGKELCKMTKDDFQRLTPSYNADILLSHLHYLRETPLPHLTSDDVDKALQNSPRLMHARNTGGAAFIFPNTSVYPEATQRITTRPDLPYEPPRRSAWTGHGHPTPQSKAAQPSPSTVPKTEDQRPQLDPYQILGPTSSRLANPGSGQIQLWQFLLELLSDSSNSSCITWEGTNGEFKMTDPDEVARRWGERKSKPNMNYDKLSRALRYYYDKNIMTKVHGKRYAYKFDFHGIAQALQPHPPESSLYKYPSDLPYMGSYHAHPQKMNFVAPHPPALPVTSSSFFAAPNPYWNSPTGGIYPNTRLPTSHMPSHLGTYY
In short: as §1

[5] = target: ELF1 (Homo sapiens, UniProt P32519 1-619)
In short: as §1

[6] = target: T5, EHF (Homo sapiens, UniProt Q9NZC4 1-300)
T5 sequence: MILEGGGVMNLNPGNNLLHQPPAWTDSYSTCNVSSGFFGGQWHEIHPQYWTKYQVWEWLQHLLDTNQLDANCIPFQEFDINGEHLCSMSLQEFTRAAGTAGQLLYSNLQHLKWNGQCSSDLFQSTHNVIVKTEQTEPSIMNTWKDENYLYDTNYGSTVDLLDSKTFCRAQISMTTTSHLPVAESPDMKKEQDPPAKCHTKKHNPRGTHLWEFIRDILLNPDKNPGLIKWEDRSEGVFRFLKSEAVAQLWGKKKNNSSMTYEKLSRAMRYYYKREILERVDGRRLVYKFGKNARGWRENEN
In short: as §1

[7] = target: SPI1 (Homo sapiens, UniProt P17947 1-270)
In short: as §1

[8] = target: SPIB (Homo sapiens, UniProt Q01892 1-262)
In short: as §1

[9] = target: T6, ELK3 (Homo sapiens, UniProt P41970 1-407)
T6 sequence: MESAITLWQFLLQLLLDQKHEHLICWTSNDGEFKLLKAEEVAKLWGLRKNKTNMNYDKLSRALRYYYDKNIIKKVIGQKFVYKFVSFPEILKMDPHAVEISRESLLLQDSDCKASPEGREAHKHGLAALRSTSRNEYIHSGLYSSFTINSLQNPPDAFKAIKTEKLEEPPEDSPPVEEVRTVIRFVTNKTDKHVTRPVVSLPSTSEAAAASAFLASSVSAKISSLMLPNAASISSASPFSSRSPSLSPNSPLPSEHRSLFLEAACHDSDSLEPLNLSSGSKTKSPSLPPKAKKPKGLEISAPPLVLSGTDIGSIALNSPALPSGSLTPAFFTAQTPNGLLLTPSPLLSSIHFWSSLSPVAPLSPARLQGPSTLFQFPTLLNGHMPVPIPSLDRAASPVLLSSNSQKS
In short: as §1

Sequence of ELF1 (P32519 whole entry): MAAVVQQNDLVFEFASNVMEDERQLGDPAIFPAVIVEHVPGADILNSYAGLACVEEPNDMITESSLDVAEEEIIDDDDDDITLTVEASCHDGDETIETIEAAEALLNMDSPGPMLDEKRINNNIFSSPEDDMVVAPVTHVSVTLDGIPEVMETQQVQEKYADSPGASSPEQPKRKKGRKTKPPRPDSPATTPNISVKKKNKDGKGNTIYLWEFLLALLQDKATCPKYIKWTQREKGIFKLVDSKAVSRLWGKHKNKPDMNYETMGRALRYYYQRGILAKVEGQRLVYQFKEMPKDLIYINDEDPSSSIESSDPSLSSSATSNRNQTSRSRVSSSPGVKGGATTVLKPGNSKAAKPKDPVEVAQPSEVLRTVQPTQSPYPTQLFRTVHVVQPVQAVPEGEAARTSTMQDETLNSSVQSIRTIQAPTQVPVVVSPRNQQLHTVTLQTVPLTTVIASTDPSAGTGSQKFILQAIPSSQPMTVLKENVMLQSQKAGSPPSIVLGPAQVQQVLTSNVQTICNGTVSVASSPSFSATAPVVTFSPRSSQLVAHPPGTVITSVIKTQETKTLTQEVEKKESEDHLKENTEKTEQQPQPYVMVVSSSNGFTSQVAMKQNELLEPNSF
Sequence of SPIB (Q01892 whole entry): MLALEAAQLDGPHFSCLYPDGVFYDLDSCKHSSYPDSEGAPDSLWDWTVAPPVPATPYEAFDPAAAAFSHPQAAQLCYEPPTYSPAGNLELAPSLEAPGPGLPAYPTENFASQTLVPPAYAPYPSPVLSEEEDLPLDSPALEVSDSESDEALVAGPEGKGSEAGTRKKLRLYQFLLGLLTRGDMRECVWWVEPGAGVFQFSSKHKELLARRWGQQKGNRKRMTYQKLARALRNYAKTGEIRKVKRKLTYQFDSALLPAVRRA

Sequence	binding signal [1]	binding signal [2]	binding signal [3]	binding signal [4]	binding signal [5]	binding signal [6]	binding signal [7]	binding signal [8]	binding signal [9]
CAAGAT	1.04 fold enrichment (6-mer frequency, TF over GST control)	1.04 fold enrichment (6-mer frequency, TF over GST control)	1.17 fold enrichment (6-mer frequency, TF over GST control)	1.05 fold enrichment (6-mer frequency, TF over GST control)	1.06 fold enrichment (6-mer frequency, TF over GST control)	1.04 fold enrichment (6-mer frequency, TF over GST control)	1.01 fold enrichment (6-mer frequency, TF over GST control)	1.01 fold enrichment (6-mer frequency, TF over GST control)	1.14 fold enrichment (6-mer frequency, TF over GST control)
CATATA	1.17 fold enrichment (6-mer frequency, TF over GST control)	1.07 fold enrichment (6-mer frequency, TF over GST control)	1.14 fold enrichment (6-mer frequency, TF over GST control)	1.08 fold enrichment (6-mer frequency, TF over GST control)	1.12 fold enrichment (6-mer frequency, TF over GST control)	1.06 fold enrichment (6-mer frequency, TF over GST control)	1.06 fold enrichment (6-mer frequency, TF over GST control)	1.06 fold enrichment (6-mer frequency, TF over GST control)	1.22 fold enrichment (6-mer frequency, TF over GST control)
GTATTT	1.47 fold enrichment (6-mer frequency, TF over GST control)	1.61 fold enrichment (6-mer frequency, TF over GST control)	1.48 fold enrichment (6-mer frequency, TF over GST control)	1.67 fold enrichment (6-mer frequency, TF over GST control)	1.53 fold enrichment (6-mer frequency, TF over GST control)	1.6 fold enrichment (6-mer frequency, TF over GST control)	1.55 fold enrichment (6-mer frequency, TF over GST control)	1.61 fold enrichment (6-mer frequency, TF over GST control)	1.75 fold enrichment (6-mer frequency, TF over GST control)
AAATAA	1.27 fold enrichment (6-mer frequency, TF over GST control)	1.32 fold enrichment (6-mer frequency, TF over GST control)	1.33 fold enrichment (6-mer frequency, TF over GST control)	1.37 fold enrichment (6-mer frequency, TF over GST control)	1.33 fold enrichment (6-mer frequency, TF over GST control)	1.29 fold enrichment (6-mer frequency, TF over GST control)	1.32 fold enrichment (6-mer frequency, TF over GST control)	1.39 fold enrichment (6-mer frequency, TF over GST control)	1.33 fold enrichment (6-mer frequency, TF over GST control)
GTCTCC	1.45 fold enrichment (6-mer frequency, TF over GST control)	1.5 fold enrichment (6-mer frequency, TF over GST control)	1.52 fold enrichment (6-mer frequency, TF over GST control)	1.26 fold enrichment (6-mer frequency, TF over GST control)	1.39 fold enrichment (6-mer frequency, TF over GST control)	1.4 fold enrichment (6-mer frequency, TF over GST control)	1.52 fold enrichment (6-mer frequency, TF over GST control)	1.43 fold enrichment (6-mer frequency, TF over GST control)	1.56 fold enrichment (6-mer frequency, TF over GST control)
TGCCTC	1.39 fold enrichment (6-mer frequency, TF over GST control)	1.31 fold enrichment (6-mer frequency, TF over GST control)	1.36 fold enrichment (6-mer frequency, TF over GST control)	1.35 fold enrichment (6-mer frequency, TF over GST control)	1.31 fold enrichment (6-mer frequency, TF over GST control)	1.26 fold enrichment (6-mer frequency, TF over GST control)	1.39 fold enrichment (6-mer frequency, TF over GST control)	1.4 fold enrichment (6-mer frequency, TF over GST control)	1.27 fold enrichment (6-mer frequency, TF over GST control)
GGCCTT	1.17 fold enrichment (6-mer frequency, TF over GST control)	1.18 fold enrichment (6-mer frequency, TF over GST control)	1.29 fold enrichment (6-mer frequency, TF over GST control)	1.16 fold enrichment (6-mer frequency, TF over GST control)	1.09 fold enrichment (6-mer frequency, TF over GST control)	1.13 fold enrichment (6-mer frequency, TF over GST control)	1.18 fold enrichment (6-mer frequency, TF over GST control)	1.19 fold enrichment (6-mer frequency, TF over GST control)	1.17 fold enrichment (6-mer frequency, TF over GST control)
